Experimental findings from paper PMC4102417 are described below.

In this assay the test system is murine 3T3 fibroblasts. Nature of the assay: primary screen, percent viability or growth; higher = less effect of the substance. On the procedure: Similarly, for measuring the cytotoxicity concentration (CC50) for 3T3 fibroblast cells, cultures were incubated with drugs for 72 hours and developed using Alamar Blue (Alamar Biosciences Inc, Sacramento, CA) as previously described.
Consider `O=C(Nc1ccc([N+](=O)[O-])cc1Cl)c1cc(Cl)ccc1O`, for which the “Mammalian (3T3) cell % growth at 10 uM” value is 10.5%.

Turning to `CCCCCCCC/C=C/CCCCCCCCOP(=O)([O-])OCC[N+](C)(C)C`, the “Mammalian (3T3) cell % growth at 10 uM” value came to 93.7%.

As to `CC1OC(OC2C(OC3CCC4(C)C(CCC5(C)C4CC=C4C6CC(C)(C)CCC6(C(=O)O)CCC45C)C3(C)CO)OCC(O)C2O)C(O)C(O)C1O` (stereo not shown), the “Mammalian (3T3) cell % growth at 10 uM” value was 6.8%.

In the case of `COC(=O)c1cc(O)c(=O)c2c(O)c(O)ccc2c1`, the “Mammalian (3T3) cell % growth at 10 uM” value is listed as 92.2%.

In the case of `NC(=O)c1cc([N+](=O)[O-])cc([N+](=O)[O-])c1`, the “Mammalian (3T3) cell % growth at 10 uM” value is given as 97.2%.

As to `C=CC(C1=CC(=O)C(OC)=CC1=O)c1ccc(O)cc1` (stereo not shown), the “Mammalian (3T3) cell % growth at 10 uM” value is recorded as 94.8%.

Turning to `C1CCC(C(CC2CCCCN2)C2CCCCC2)CC1.O=C(O)/C=C\C(=O)O` (stereo not shown), the “Mammalian (3T3) cell % growth at 10 uM” value is listed as -0.2%.

With `COC(=O)C1=C(C)NC(C)=C(C(=O)OC)C1c1ccccc1[N+](=O)[O-]`, the “Mammalian (3T3) cell % growth at 10 uM” value came to 1.7%.

`COc1ccc(-c2cc(=O)c3ccccc3o2)cc1OC`: the “Mammalian (3T3) cell % growth at 10 uM” value is given as 86.4%.

As to `CN(C)CC/C=C1/c2ccccc2Sc2ccc(Cl)cc21`, the “Mammalian (3T3) cell % growth at 10 uM” value was 97.1%.

In the case of `CN1CCN(CCCN2c3ccccc3Sc3ccc(C(F)(F)F)cc32)CC1`, the “Mammalian (3T3) cell % growth at 10 uM” value turned out to be 94.7%.

Regarding `C=CC(C)(O)CCC1C(=C)CC(O)C2C(C)(C)CCCC12C` (stereo not shown), the “Mammalian (3T3) cell % growth at 10 uM” value stood at 74%.

On to `CC(=O)Oc1ccc(Cl)c2cccnc12`, for which the “Mammalian (3T3) cell % growth at 10 uM” value is given as 0.5%.

`CC1(C)C(=O)C2OC2C2(C)C1CC(O)C1(C)C2CCC2(C)C(c3ccoc3)OC(=O)C3OC321` (stereo not shown): the “Mammalian (3T3) cell % growth at 10 uM” value came to 77.3%.

Turning to `CN1CCC(=C2c3ccccc3Sc3ccccc32)CC1`, the “Mammalian (3T3) cell % growth at 10 uM” value was determined as 98.5%.

For the compound `C[C@@](Cc1ccc(O)c(O)c1)(NN)C(=O)O`, the “Mammalian (3T3) cell % growth at 10 uM” value was determined as 17.7%.

As to `COc1cc(OC)c2c(=O)c(O)c(-c3ccc(OC)c(OC)c3)oc2c1`, the “Mammalian (3T3) cell % growth at 10 uM” value was found to be 39.6%.

With `Cc1cc(/C=C/c2ccc3cc(N(C)C)ccc3[n+]2C)c(C)n1-c1ccccc1.O=C([O-])c1cc2ccccc2c(Cc2c(O)c(C(=O)O)cc3ccccc23)c1O`, the “Mammalian (3T3) cell % growth at 10 uM” value was 50%.

`CC(=O)Oc1cc2c(c(C)c1OC(C)=O)CC=C1C2(C)CCC2(C)C3CC(C)(C(=O)O)CCC3(C)CCC12C` (stereo not shown): the “Mammalian (3T3) cell % growth at 10 uM” value came to 0.6%.

In the case of `Oc1ccc(O)cc1`, the “Mammalian (3T3) cell % growth at 10 uM” value stood at 93.9%.

In the case of `O=C1C=C2C(=CCOC2O)O1` (stereo not shown), the “Mammalian (3T3) cell % growth at 10 uM” value is recorded as 0.5%.

`CC(=O)OC1CC2C(C)(C)C(=O)C3OC3C2(C)C2CCC3(C)C(c4ccoc4)OC(=O)C4OC43C12C` (stereo not shown): the “Mammalian (3T3) cell % growth at 10 uM” value came out at 73.4%.

With `COc1ccc2c(c1)OCC(Cc1ccc(OC)c(OC)c1)C2=O` (stereo not shown), the “Mammalian (3T3) cell % growth at 10 uM” value was 84.5%.

For the compound `N#Cc1nn(-c2c(Cl)cc(C(F)(F)F)cc2Cl)c(N)c1S(=O)C(F)(F)F` (stereo not shown), the “Mammalian (3T3) cell % growth at 10 uM” value is recorded as 100%.

`C=CC(C1=CC(=O)C(OC)=CC1=O)c1ccccc1` (stereo not shown): the “Mammalian (3T3) cell % growth at 10 uM” value was 0.9%.

Turning to `O=c1c(O)c(-c2ccccc2)oc2ccccc12`, the “Mammalian (3T3) cell % growth at 10 uM” value was 85.7%.

For the compound `CC[C@@]1([C@@H]2O[C@@H]([C@H]3O[C@@](O)(CO)[C@H](C)C[C@@H]3C)C[C@@H]2C)CC[C@H]([C@]2(C)CC[C@]3(C[C@H](O)[C@@H](C)[C@@H]([C@@H](C)[C@@H](OC)[C@H](C)C(=O)O)O3)O2)O1`, the “Mammalian (3T3) cell % growth at 10 uM” value was determined as 41.3%.

For `COC1C=CC23c4cc5c(cc4CN(CC2O)C3C1)OCO5` (stereo not shown), the “Mammalian (3T3) cell % growth at 10 uM” value came to 36.2%.

In the case of `Cl.Fc1ccc(C2CCNCC2COc2ccc3c(c2)OCO3)cc1` (stereo not shown), the “Mammalian (3T3) cell % growth at 10 uM” value was found to be 100%.

`O=c1c(O)c(-c2ccc(O)c(O)c2)oc2c(O[C@@H]3O[C@H](CO)[C@@H](O)[C@H](O)[C@H]3O)c(O)cc(O)c12`: the “Mammalian (3T3) cell % growth at 10 uM” value came to 100%.

Take `COc1ccc2cc3[n+](cc2c1OC)CCc1cc2c(cc1-3)OCO2`: the “Mammalian (3T3) cell % growth at 10 uM” value is given as 75.8%.

On to `CC(=O)OC1CCC2(C)C(CC(OC(C)=O)C3(C)C2CCC2(C)C(c4ccoc4)OC(=O)C4OC423)C1(C)C` (stereo not shown), for which the “Mammalian (3T3) cell % growth at 10 uM” value came out at 96.7%.

Take `CC(C)C(C)/C=C/C(C)C1CCC2C3=CC=C4CC(O)CCC4(C)C3CCC21C` (stereo not shown): the “Mammalian (3T3) cell % growth at 10 uM” value amounted to 99.6%.

Turning to `COc1cc(O)c(C(=O)c2ccccc2)cc1O`, the “Mammalian (3T3) cell % growth at 10 uM” value came to 47.4%.
